JMJD2A Tudor inh = blocks the human JMJD2A Tudor domain. AID 504339. O75164. AlphaScreen JMJD2A-Tudor / H3K4me3 peptide binding. Potency, µM (titrated, usually from 114 µM), inactives show at the top dose activity change, negative = inhibition, most hits filed as inhibitors. 390,000 tested, 4.4% active; also: potency is read from the fitted curve at half-maximal effect; % is scaled to controls: 0 for no effect and ±100 for the full control effect; nearly all actives have a fitted effect of over 50% in size
BAZ2B inh = inhibitors of human BAZ2B bromodomain; Q9UIF8; AlphaScreen BAZ2B-H3K14Ac peptide displacement; Potency, µM (top dose mostly 114 µM), without a hit: at the top dose activity change, negative = inhibition, hits mostly inhibitors; 360,000 tested, 4.4% active; AID 504333; also: potency is read from the fitted curve at half-maximal effect; % is scaled to controls: 0 for no effect and ±100 for the full control effect; nearly all actives have a fitted effect of over 60% in size
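AlphaScreen displacement of biotin-H3(5-23)K14Ac peptide (50 nM final) from BAZ2B (50 nM final) in PBS pH 7.4, 0.01% Tween-20; complex preformed 30 min RT, then compounds (top 110 uM) 30 min RT, beads 20 min dark.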
HP1b binding inh = inhibitors of HP1-beta chromodomain binding to methylated histone tails. 390,000 tested, 0.56% active. P83916. AlphaScreen HP1-beta / biotin-H3K9me3 peptide binding. Potency, µM (series often up to 114 µM), inactives show top-dose activity change, negative = inhibition, most hits filed as inhibitors. AID 540317; also: potency is read from the fitted curve at half-maximal effect; nearly all actives have a fitted effect of over 70% in size
Target sequence (P83916 whole entry, looked up): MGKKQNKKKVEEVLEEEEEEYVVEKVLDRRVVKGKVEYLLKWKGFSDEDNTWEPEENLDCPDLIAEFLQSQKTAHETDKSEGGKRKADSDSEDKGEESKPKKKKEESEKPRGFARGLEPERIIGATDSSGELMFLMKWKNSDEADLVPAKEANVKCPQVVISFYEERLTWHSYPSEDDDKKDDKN
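Compound inhibition of the preformed complex between 50 nM HP1-beta and 50 nM biotinylated H3K9me3 peptide was read by AlphaScreen. Buffer was PBS pH 7.4 with 0.01% Tween-20. Incubations ran 30 min at room temperature, with 10 ug/mL donor/acceptor beads.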
G9a block = inhibitors of human histone lysine methyltransferase G9a. Q96KQ7. G9a H3K9 monomethylation, AlphaScreen, 2 h. Potency, µM (titrated, usually from 102 µM), inactives show at the top dose activity, negative = inhibition, actives largely listed as inhibitors. 350,000 tested, 8.8% active. AID 504332; also: potency is read from the fitted curve at half-maximal effect; % is scaled to controls: 0 for no effect and ±100 for the full control effect; nearly all actives have a fitted effect of over 75% in size
Target sequence (Q96KQ7 913-1193 limits assumed): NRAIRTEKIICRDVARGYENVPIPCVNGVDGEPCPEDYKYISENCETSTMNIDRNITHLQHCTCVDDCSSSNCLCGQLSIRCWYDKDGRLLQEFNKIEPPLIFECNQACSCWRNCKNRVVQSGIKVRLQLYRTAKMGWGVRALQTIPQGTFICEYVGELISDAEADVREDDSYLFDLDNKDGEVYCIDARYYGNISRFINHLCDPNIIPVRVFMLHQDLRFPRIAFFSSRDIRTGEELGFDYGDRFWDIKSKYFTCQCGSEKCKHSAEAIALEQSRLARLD
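AlphaScreen detection with an anti-monomethyl H3K9 antibody quantified product after a 2 h room-temperature reaction containing 500 nM biotinylated H3K9 peptide, 20 µM SAM and 20 nM enzyme, which had been preincubated 15 min with compound.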
CtBP-E1A inh = inhibitors of CtBP/E1A interaction; AlphaScreen GST-E1A/His-CtBP binding, 1536-well; stronger effect = lower value; activity change, % (concentration not given with the values); 340,000 tested, 0.49% active; in the data active = activity change below about -65%; inconclusive = mostly about -30% to -63%; also: % is scaled to controls: 0 for no effect and ±100 for the full control effect
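Homogeneous bead-based format: GST-tagged E1A captured on glutathione donor beads, His-tagged CtBP on nickel acceptor beads; compounds precede bead addition by 2 h at 37 °C.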
Six1-Eya2 blk = Six1/Eya2 interaction inhibition. Q15475+O00167. AlphaScreen GST-Six1/His-Eya2 binding, biochemical; stronger effect = lower value. activity change, % (concentration not given with the values). 360,000 tested, 0.56% active. AID 651725; in the data active = activity change below about -65%; inconclusive = mostly about -30% to -63%; also: % is scaled to controls: 0 for no effect and ±100 for the full control effect
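Homogeneous AlphaScreen proximity assay pairing GST-Six1 with His-tagged Eya2 (added as 5X mix: 250 nM and 500 nM) in 50 mM Tris pH 8.0, 300 mM NaCl, 1 mM TCEP. Glutathione donor and nickel acceptor beads; 1 h, 37 °C, dark.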
* = called active by the depositor; ? = inconclusive; . = no result shown; [ ] = dose if it differs, or a comment. The list is not random: actives were taken first. Their share in the collection is about 10%. Unless noted, calls follow the shape of the dose curve; as a rule, active = well fitted inhibition curve with a large enough effect; inconclusive = small, poorly fitted or top-dose-only effect; inactive = no such curve, though single readings can be large or run the other way.

SMILES	JMJD2A Tudor inh	BAZ2B inh	HP1b binding inh	G9a block	CtBP-E1A inh	Six1-Eya2 blk
COc1ccc(S(=O)(=O)N2CCC(C(=O)NC3CC(C)(C)NC(C)(C)C3)CC2)cc1	-6%	-28%	53%	0%	3	1
C=CCn1c(-c2ccc(Cl)cc2)c[nH]c1=S	25µM*	-27%	9%	1.4µM*	-13	-4
CCCCC(=O)N(C)c1c(C)nc2ccc(C(=O)N(CC)CCN(C)C)cn12	.	.	.	.	-8	31
O=[N+]([O-])c1ccc(/C=N/Nc2nc(NCc3ccccc3)nc(N3CCOCC3)n2)cc1	-25%	-6%	57%	30%	.	1
O=C(NC(=S)NNC(=O)c1ccccc1O)c1cccc([N+](=O)[O-])c1	79µM*	45µM*	-18%	52%[2.33 µM]	-90*	-77*
COc1ccc2ccccc2c1CN1CCN(C(=O)c2ccco2)CC1	-33%	?	1%	-11%	0	?
CCN1CCN(C(=O)c2ccccc2NC(=O)c2ccc(Cl)cc2)CC1	-14%	-8%	7%	45µM*	-1	3
C=CCc1ccccc1OCC(O)CNC1CCCC1 (centres undefined)	14%	14%	28%	23%	.	3
Cc1ccnc(SCC(=O)O)n1	-4%	3%	35%	15%	13	7
Cc1n[nH]c(=O)c2c(NC(=O)COC(=O)Cc3c(F)cccc3Cl)oc(C)c12	-8%	-3%	40%	25µM*	-2	-8
COc1cc(C(=S)N2CCN(c3cccc(Cl)c3)CC2)ccc1O	63µM*	45µM*	7.1µM*	-5%[0.501 µM]	-10	-18
Cc1ccc(-c2cn(CCN)c(-c3ccncc3)n2)cc1	?	?	13%	-6%[2.33 µM]	-1	1
Cc1ccc(C(=O)NNC(=S)Nc2cccc3ccccc23)s1	-14%	3%	-18%	35µM*	-13	-9
COC(=O)CSc1nnc(CNS(=O)(=O)c2ccc(Cl)cc2)n1C	1%	7%	11%	4%[59 µM]	18	-1
Cc1nc2ccc(NC(=O)COc3ccccc3)cc2s1	-10%	3%	33%	-3%	5	3
CN(Cc1ccco1)S(=O)(=O)c1cc(F)ccc1CN1C(=O)c2cccnc2C1=O	13%	?	43%	2%	.	-5
Cc1ccc(CN2CCSc3ccc(C(=O)N4CCN(c5ccc(Cl)cc5)CC4)cc32)cc1	?	-37%	6%	3.2µM*	.	.
CNc1cc(-c2ccccc2CN(C)C)ncn1	.	.	.	-1%[0.501 µM]	.	.
Cc1cccc(CNS(=O)(=O)c2ccc3[nH]c(=O)ccc3c2)c1	0%	0%	32%[57 µM]	0%[59 µM]	.	.
CCOc1ccc(N=Cc2c(O)c3ccccc3oc2=O)cc1	-23%	4%	34%	7%[59 µM]	0	17
COCCn1c(-c2ccccc2F)n[nH]c1=S	35µM*	22%	44%	?	2	0
C=CCSc1nnc(NC(=O)CSc2nc3ccccc3[nH]2)s1	1%	-8%	27%	1.8µM*	-6	-4
c1ccc(Nc2nc(NCc3ccco3)nc3nccnc23)cc1	-18%	.	137%	.	.	.
Cc1c(C(=O)O)c(O)cc2c1C(=O)c1c(O)c([C@H]3O[C@H](CO)[C@@H](O)[C@H](O)[C@H]3O)c(O)c(O)c1C2=O	.	.	.	7.1µM*	.	.
CCN(CC)S(=O)(=O)c1ccc(OCCNS(C)(=O)=O)cc1	11µM*	9%	-15%	-38%	10	-4
SMILES	JMJD2A Tudor inh	BAZ2B inh	HP1b binding inh	G9a block	CtBP-E1A inh	Six1-Eya2 blk
O=C(NCCc1c[nH]c2ccccc12)c1ccc2nc[nH]c2c1	-31%	50µM*	13%	-12%[59 µM]	-7	-15
COc1ccccc1Nc1ccc(NC(=O)c2cccc([N+](=O)[O-])c2C)cc1	13µM*	10µM*	?	9%[2.33 µM]	.	?
COc1ccc(C=Nc2cccc3c(=O)[nH][nH]c(=O)c23)c2ccccc12	-26%	-31%	13%	50µM*	-7	-6
Cc1cccc(NC(=O)C(=O)NCC(c2ccc3c(c2)OCO3)N2CCN(c3ccccc3)CC2)c1 (centres undefined)	-15%	-18%	10%[57 µM]	-2%[59 µM]	.	.
Cc1cc2c(s1)c1cnn(Cc3ccc(Cl)c(F)c3)c(=O)c1n2C	-25%	.	.	.	.	.
O=C(/C=C/c1cccs1)N1CCC2(CC1)Oc1ccc(Cl)cc1C(=O)C21CC(c2ccccc2)=NO1 (centres undefined)	-13%	-15%	7%	-32%[12.7 µM]	-4	-5
O=C(CSc1nnc(-c2ccco2)n1CC1CCCO1)c1ccc(F)cc1 (centres undefined)	3.2µM*	-23%	?	45µM*	-2	5
COc1cc2c(cc1OC)/C(=C/C(=O)c1cccc([N+](=O)[O-])c1)NCC2	?	-35%	?	-45%	-15	-25
CC(C)(C)NC(=O)NC(=O)CSc1n[nH]c(-c2ccccc2Br)n1	-12%	-10%	3%	-26%	5	-1
COC(=O)C1Cc2c([nH]c3ccccc23)C(C(C)C)N1 (centres undefined)	-2%	-13%	20%	45µM*	1	-5
Cc1cc(C)cc(N=c2c([N+](=O)[O-])nn(-c3cccc(Cl)c3)n2O)c1	?	?	-33%	40µM*	?	?
COc1ccc(N2C(=O)CC(Sc3nccc(C)n3)C2=O)cc1 (centres undefined)	11%	-4%	60%	-6%[59 µM]	5	1
COc1ccc(/C=C/C(=O)N[C@H](C(=O)O)C(C)C)cc1	5%	.	46%	9%	0	4
Cn1c(Cc2c[nH]c3ccccc23)n[nH]c1=S	5µM*	7%	-12%	?	-1	-10
O=C1C2CCCCN2C(=O)N1CCCCN1CCN(c2cccc(Cl)c2)CC1 (centres undefined)	-25%	-20%	8%	?	7	-20
CCc1ccc(C(=O)COC(=O)C(Cc2c[nH]c3ccccc23)NC(=O)c2ccc(Br)cc2)cc1 (centres undefined)	-26%	14%	40%	20%[59 µM]	.	.
COc1ccc(N2CCCC2)c(NC(=O)COc2ccccc2)c1	?	?	?	40µM*	-22	-22
Cc1cc(C)n(Cc2ccc(C(=O)O)cc2)n1	1%	-4%	16%	14%	-1	3
C=CCNc1nnc(SC2CC(=O)N(c3ccc(OC)cc3)C2=O)s1 (centres undefined)	45µM*	-7%	-34%	8.9µM*	-11	0
O=C(COc1ccccc1)NNC(=S)NC(=O)c1ccccc1	18µM*	.	5%	2.2µM*	1	3
COc1ccccc1CCC(=O)OCC(=O)c1c(N)n(CC(C)C)c(=O)n(C)c1=O	-10%	?	27%	-40%[0.501 µM]	6	-2
CC(=O)N(CCc1ccccc1)Cc1cc2ccc(C)c(C)c2[nH]c1=O	-8%	10%	86%	22%[0.501 µM]	2	8
Cc1cc(C)c(S(=O)(=O)N2CCOC2CNC(=O)C(=O)NCCc2ccc(S(N)(=O)=O)cc2)c(C)c1 (centres undefined)	-19%	-31%	40%	12%	4	3
COc1cccc(NC(=O)CC2C(=O)OCCN2Cc2ccccc2)c1 (centres undefined)	-8%	0%	87%	-32%[59 µM]	.	.
